cardiac RTF act – cardiac RTF calcium sensitivity activators, primary screen, biochemical, IANBD-TnC fluorescence, EC20 calcium. Troponin I, cardiac muscle (Homo sapiens) + Troponin T, cardiac muscle (Homo sapiens) + …. IANBD-labeled TnC RTF fluorescence at EC20 calcium; 0% EC20 calcium, 100% full calcium. activation, % at 7.2 µM. hit rate 0.24% among 340,000. AID 493008, 2010;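 active = activation above the mean over all tested compounds plus 3 SD, cut at about 30% in these data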;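 also: rise in fluorescence read as greater calcium sensitivity of cardiac thin filaments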
Keap1-Nrf2 PPI – Keap1-Nrf2 protein-protein interaction inhibitors, primary screen, biochemical, fluorescence polarization, single point; Keap1 Kelch-Nrf2 peptide fluorescence polarization, 1536-well; inhibition, % at 9.4 µM; hit rate 0.15% among 340,000; in the data active = inhibition above about 12%;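 also: human Keap1 Kelch domain with fluorescein labeled Nrf2 9mer peptide probe; 0% = neutral control wells and 100% = peptide positive control; higher means more block of Keap1 binding to Nrf2 peptide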
Target sequence (Q14145 whole entry, looked up, the tested form may be a part): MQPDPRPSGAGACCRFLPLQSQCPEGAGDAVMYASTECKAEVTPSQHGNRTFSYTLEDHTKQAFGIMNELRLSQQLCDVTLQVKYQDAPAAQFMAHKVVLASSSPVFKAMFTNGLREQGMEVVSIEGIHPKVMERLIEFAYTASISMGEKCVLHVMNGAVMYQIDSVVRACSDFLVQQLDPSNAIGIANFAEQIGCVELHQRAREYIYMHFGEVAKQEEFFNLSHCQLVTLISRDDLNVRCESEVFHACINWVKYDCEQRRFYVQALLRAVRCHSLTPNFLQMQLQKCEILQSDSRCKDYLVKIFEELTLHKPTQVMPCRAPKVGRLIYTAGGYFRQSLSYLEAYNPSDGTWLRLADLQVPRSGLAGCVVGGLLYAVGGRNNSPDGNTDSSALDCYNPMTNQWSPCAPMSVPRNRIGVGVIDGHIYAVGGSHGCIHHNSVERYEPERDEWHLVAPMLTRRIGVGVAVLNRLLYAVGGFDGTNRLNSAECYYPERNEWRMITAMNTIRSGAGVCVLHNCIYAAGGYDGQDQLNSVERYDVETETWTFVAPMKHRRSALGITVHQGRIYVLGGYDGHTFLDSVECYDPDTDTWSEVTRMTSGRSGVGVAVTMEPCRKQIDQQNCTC
LANA DNA inh – inhibitors of KSHV C-LANA binding to DNA, primary screen, biochemical, fluorescence polarization, FAM-LBS DNA, MBP-C-LANA, single point; hit rate 0.078% among 340,000; AID 504423, 2011; Kaposi's sarcoma herpesvirus LANA C-terminal domain (residues 932-1162) DNA binding; inhibition, % at 9 µM;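 active = highest replicate inhibition at or above 60% at 9 µM, even if other replicates fall short; inactive = all replicates below 60% inhibition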;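 also: 0% = neutral control wells and 100% = 4 µM acridine orange control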
RTF Ca sens inh – cardiac RTF calcium sensitivity inhibitors, primary screen, biochemical, IANBD-TnC fluorescence, EC70 calcium. AID 493244, 2011. Troponin I, cardiac muscle (Homo sapiens) + Troponin T, cardiac muscle (Homo sapiens) + …. hit rate 0.12% among 340,000. IANBD-labeled cardiac RTF, Ca2+ fluorescence. inhibition, % at 7.15 µM;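 active = inhibition above the mean inhibition of all tested compounds plus 3 SD, cut at about 17% in these data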;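 also: assay run at fixed EC70 calcium of 1.6 mM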
RTF Ca inh conf – cardiac RTF calcium sensitivity inhibitors, confirmation, biochemical, fluorescence readout. shares compounds with RTF Ca sens inh. reconstituted cardiac thin filaments. inhibition, % at 7.15 µM. hit rate 8% among 360; in the data active = inhibition above about 18%
Starred values were filed as active, the others as inactive; · = not tested or not shown. A selection: hits, their analogues and other compounds. The true share with any hit is near 0.5%.

SMILES	cardiac RTF act	Keap1-Nrf2 PPI	LANA DNA inh	RTF Ca sens inh	RTF Ca inh conf
Cc1ccc(C(=O)NNC(=O)c2csc(N3CCOCC3)n2)o1	3.2	3.9	0.3	6.4	·
CCOc1ccc(C2C(C(=O)c3cccs3)=C(O)C(=O)N2Cc2cccnc2)cc1 (stereo unspecified)	6.4	-2.4	0.6	18.8*	0.5
CCc1oc2ccccc2c1C(=O)c1cc(Br)c(O)c(Br)c1	-11.7	-2.2	8.8	17.8*	1.2
CCc1ccccc1NC(=O)C1(S(=O)(=O)c2ccc(C)cc2)CC1	-6.6	-1.2	-0.1	17.2*	-1.3
Cc1cc(C)n2nc(C(=O)Nc3cccc(S(=O)(=O)N(C)c4ccccc4)c3)nc2n1	1.7	-2.6	-0.5	-15.9	·
CCCCCCC(=O)O	2.3	-0.5	-2.1	-6.2	·
CN1CCN(/N=C/c2ccc(N(c3ccccc3)c3ccccc3)cc2)CC1	-4.9	-6.3	0.9	6.2	·
COC(=O)c1ccc(S(=O)(=O)N2Cc3ccccc3C2)cc1	5.0	-1.9	1.0	-1.9	·
O=[N+]([O-])c1cc(Cc2ccccc2)cc(C=Nc2ccc(N3CCOCC3)cc2)c1O	-12.6	-0.4	-0.2	21.0*	5.5
O=C(Cn1c(NCCO)nc2ccccc21)NCC1CCCO1 (stereo unspecified)	-3.0	-6.5	-0.5	-0.7	·
Fc1ccccc1CSc1ccc(-c2ccco2)nn1	-5.4	-3.0	1.6	19.0*	-2.3
O=C1N[C@@H](Cc2cnc[nH]2)C(=O)N2CCC[C@@H]12	3.4	-1.9	0.7	17.0*	-2.4
CC[C@@H](C(=O)[C@@H](C)[C@@H](O)[C@H](C)[C@@H]1O[C@@H]([C@@H](CC)C(=O)O)CC[C@@H]1C)[C@H]1O[C@]2(C=C[C@@H](O)[C@]3(CC[C@@](C)([C@H]4CC[C@](O)(CC)[C@H](C)O4)O3)O2)[C@H](C)C[C@@H]1C	1.7	1.7	-2.1	20.3*	-2.1
COc1ccccc1-c1ccc(=O)n(CC(=O)NC2CCc3ccccc32)n1 (stereo unspecified)	4.5	-2.7	-0.5	-2.9	·
Cc1ccc(-n2cc(CN(C)Cc3ncc[nH]3)c(-c3cccc(C)c3)n2)cc1	4.6	-6.0	-1.7	-15.3	·
O=C1NC(=S)S/C1=C\C=C\c1ccc([N+](=O)[O-])o1	-11.4	8.7	48.1	31.3*	20.4*
COCCN(C(=O)COC(=O)c1cc2c(s1)CCC2)c1c(N)n(Cc2ccccc2)c(=O)[nH]c1=O	-26.9	6.2	25.5	19.9*	16.0
N=c1c(S(=O)(=O)c2ccccc2)cc2c(=O)n3ccccc3nc2n1Cc1cccnc1	3.9	2.1	7.9	-0.8	·
CCc1ccc(NC(=O)CN(N=Nc2nonc2C)c2nonc2C)cc1	-0.5	1.3	1.0	26.4*	-3.6
CCC(=O)/C=C1/Sc2ccccc2N1CC	-0.7	1.9	3.2	-2.9	·
COc1ccc(-c2ccc(NS(=O)(=O)c3cc([N+](=O)[O-])c(C)c([N+](=O)[O-])c3)cc2)nn1	-10.3	2.7	0.6	2.0	·
CN1C(=O)N(CC(=O)Nc2sccc2C(N)=O)C(=O)C12CCCCC2	0.3	1.1	-0.1	17.0*	-3.9
COc1cccc(-c2ccc(NC(=O)C3CCCN(Cc4cnc(C)s4)C3)cc2)c1 (stereo unspecified)	-2.0	2.7	1.1	0.4	·
CC1CCN(C(=O)COC(=O)CSc2ccc(C(N)=O)cc2[N+](=O)[O-])CC1	-0.8	-3.7	-0.4	17.2*	0.7
C[C@H]1c2cccc(O)c2C(O)=C2C(=O)[C@]3(O)C(O)=C(C(N)=O)C(=O)[C@@H](N(C)C)C3[C@@H](O)C21 (stereo partly specified)	1.6	2.8	-0.8	7.6	·
SMILES	cardiac RTF act	Keap1-Nrf2 PPI	LANA DNA inh	RTF Ca sens inh	RTF Ca inh conf
COc1ccc(NC(=O)CN(C)C(=O)c2cc3c(s2)CCCCC3)cc1	-3.6	2.1	0.9	-6.1	·
Cc1nnc(SCC(=O)NCCN2C(=O)CSC2=O)n1-c1ccccc1	-4.7	0.8	0.1	22.9*	-1.0
O=C(O)c1ccccc1N=Nc1ccc(O)cc1	0.8	3.1	5.8	18.4*	-5.7
N#Cc1ccccc1CSCCNC(=O)Cc1c(F)cccc1Cl	4.0	2.2	-2.3	-1.2	·
Cc1c(Cl)c([N+](=O)[O-])nn1CC(=O)NCc1cccs1	11.1	-1.6	-0.8	18.2*	-2.6
COc1ccc(NC(=O)CN(C)C(=O)c2cc3c(s2)CCC3)cc1	-4.3	3.5	1.1	20.1*	0.4
COc1ccc(C(=O)COC(=O)CN2C(=O)c3ccccc3C2=O)c(OC)c1	0.1	-2.6	1.5	-3.4	·
CCN(CC)CCNC(=O)c1ccc(Sc2ccc(C)cc2)c(NC(C)=O)c1	-0.5	-3.8	-0.8	18.1*	-4.5
Cc1cc(C)n2c(SCC(=O)Nc3cc(C)on3)nnc2n1	-4.3	0.1	2.5	17.7*	-5.3
COc1ccc(CN(C)CC(=O)Nc2ccc(SC(F)F)cc2)cc1OC	5.0	2.5	-0.8	20.1*	2.9
CCOc1ccccc1C(=O)OCC(=O)Nc1ccc(N2CCCCC2)cc1	5.5	-4.9	-0.5	4.5	·
COc1ccc(/C=C/C(=O)NC(=S)Nc2ccc(C(=O)O)cc2)cc1	32.6*	-4.0	0.4	57.6*	-4.0
CCOc1cc(N2CCOCC2)c(OCC)cc1NC(=O)CN1C(=O)C2C3C=CC(C3)C2C1=O (stereo unspecified)	-1.4	2.2	3.1	-7.9	·
CCCCC(CC)CN=C(N)NC(N)=NCCCCCCN=C(N)NC(N)=NCC(CC)CCCC (stereo unspecified)	-0.5	0.7	-8.3	22.6*	3.3
O=C1CC(c2ccco2)CC2=C1C=Nc1ccccc1N2 (stereo unspecified)	-3.9	-1.3	0.9	-18.3	·
Cc1ccc(S(=O)(=O)N(C)c2ccccc2)cc1	-0.8	1.4	0.2	-0.5	·
COc1ccc(Cl)cc1NC(=O)C(C)N(C)Cc1ccc(C(F)(F)F)cc1 (stereo unspecified)	2.7	-2.1	0.8	17.6*	-1.4
O=C1C=CC2=C3c4cc(O)c(O)cc4CC3(O)COC2=C1O (stereo unspecified)	-28.6	-7.6	107.1*	37.0*	33.7*
COc1ccc(CCN(Cc2ccccn2)C(=S)Nc2cccc(SC)c2)cc1OC	-4.3	2.5	0.7	20.4*	-1.3
CC(COc1ccc(/C=C/c2ccccc2)cc1)[N+](C)(C)C (stereo unspecified)	5.4	-3.9	-2.6	20.8*	-7.1
CN(c1ccccc1)S(=O)(=O)c1ccccc1Br	4.2	-3.4	1.9	17.2*	0.2
O=C(C1CC1)N1CCc2cc(Br)cc(S(=O)(=O)NCc3ccco3)c21	-5.1	-12.8	1.6	17.3*	-3.6
C=CCc1cc(/C=N/NC(=O)CSc2nnc(CCCc3ccc(OC)cc3)o2)cc(OC)c1O	1.8	-6.6	0.7	-6.7	·
COc1ccc(CCN(Cc2ccccn2)C(=S)Nc2ccc(C)cc2)cc1OC	1.3	3.0	-0.6	-6.5	·

High-throughput results from PubChem.
